Data reported in ChEMBL document CHEMBL4513141, “CO-ADD screening of NIH (USA) - Clinical Collection” (2021).
Measured potencies and affinities stand elsewhere.

Key:
Klebsiella pneumoniae = conditions: Concentration 20 uM; ASSAY_TEST Inhibition of Bacterial Growth; detection method Absorption (OD600); MEDIA CAMHB; plate type 384well; NBS; CORNING #3640; time 18 hr
Candida albicans = conditions: 20 µM
Cryptococcus neoformans = conditions: Concentration 20 uM; ASSAY_TEST Inhibition of Fungal Growth; detection method Resazurin; Absorption (OD600-OD570); plate type 384well; NBS; CORNING #3640

SMILES | Inhibition (Klebsiella pneumoniae) [%] | Inhibition (Candida albicans) [%] | Inhibition (Cryptococcus neoformans) [%]
CC(C)(C)NCC(O)c1ccc(O)c(CO)c1.CC(C)(C)NCC(O)c1ccc(O)c(CO)c1.O=S(=O)(O)O (stereo not given) [ALBUTEROL SULFATE] | 17.78 | 3.1 | -3.67
CC(C)(S)C(N)C(=O)O (stereo not drawn) [DL-PENICILLAMINE] | 8.23 | 3.66 | -9.16
Nc1nc(Cl)nc2c1ncn2[C@H]1C[C@H](O)[C@@H](CO)O1 [CLADRIBINE] | 16.3 | 1.93 | -8.92
CC(C)C[C@H](NC(=O)[C@@H](O)[C@H](N)Cc1ccccc1)C(=O)O [UBENIMEX] | 12.45 | 0.73 | -0.18
CN[C@@H]1[C@H](O)[C@H](NC)[C@H]2O[C@@]3(O)C(=O)C[C@@H](C)O[C@H]3O[C@@H]2[C@H]1O.Cl.Cl.Cl.O.O.O | 37.26 | 2.22 | -1.83
CCCSc1ccc2[nH]c(NC(=O)OC)nc2c1 [ALBENDAZOLE] | 3.18 | 2.62 | 42.52
OCCN1C[C@H](O)[C@@H](O)[C@H](O)[C@H]1CO [MIGLITOL] | 11.67 | 2.16 | 1.09
Oc1ccc(/C=C/c2cc(O)cc(O)c2)cc1 [RESVERATROL] | 12.99 | 2.92 | -4.32
CC(C)NCC(O)c1ccc(NS(C)(=O)=O)cc1.Cl (stereo not given) [SOTALOL HYDROCHLORIDE] | -0.96 | 5.09 | 3.23
C[C@]12CC[C@@H]3c4ccc(O)cc4CC[C@H]3[C@@H]1CC[C@@H]2O [ESTRADIOL] | 5.27 | 5.91 | -4.05
